HT1080 IDH1KD tx: HT-1080 IDH1 knockdown cell toxicity (counter line); AID 686971; hit rate 2% among 360,000; Potency, µM (highest dose often 46.1 µM), inactives show at the top dose activity, negative = toxicity, hits mostly cytotoxic; HT-1080 IDH1 knockdown viability, ATP luminescence, 48 h;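 further: potency means the concentration at half of the fitted maximal effect; 0% = DMSO wells and -100% = cell-free medium wells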
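CellTiter-Glo luminescence after 48 h compound exposure at 37 degrees C of IDH1-knockdown HT-1080 cells in 5% FBS RPMI. %Activity scaled between DMSO wells and cell-free media wells, with curves fitted and assigned curve classes.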
HT1080NT lethal: kills 2HG-producing HT-1080-NT fibrosarcoma cells. AID 686970. Potency, µM (doses to about 46.1 µM), inactives show at the highest dose activity, negative = less viability, most hits filed as cytotoxic. hit rate 1.6% among 360,000. HT-1080-NT fibrosarcoma viability, CellTiter-Glo ATP luminescence, 48 h;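 further: NT is the 2HG producing partner of a matched IDH1 knockdown line; potency means the concentration at half of the fitted maximal effect; 0% = DMSO-treated cells and -100% = media-only wells without cells; nearly all actives have a fitted effect of over 55% in size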
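A 48-hour cytotoxicity screen used HT-1080-NT cells plated 2 hours before compound delivery. ATP-based CellTiter-Glo luminescence measured viability, normalized to DMSO and no-cell controls.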
DT40 TDP1 CPT: DT40-hTDP1 cell growth loss with CPT | Potency, µM (highest dose often 46.2 µM), without a hit: at the top dose activity change, negative = growth inhibition, actives largely listed as inhibitors | chicken DT40 Tdp1-/-;hTDP1 cells + 20 nM CPT, ATP luminescence, 48 h | AID 686979 | hit rate 12% among 420,000; further: potency means the concentration at half of the fitted maximal effect; nearly all actives have a fitted effect of over 55% in size
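Cell growth measured by CellTiter-Glo luminescence after a minimum 48 h, 37 C compound exposure with 20 nM CPT in Tdp1-knockout DT40 cells stably expressing hTDP1, seeded 400/well; qHTS titration format.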
IL1B secr inh: inflammasome signaling inhibition, IL-1 beta readout; activity change, % at 57.5 µM; hit rate 4.7% among 360,000; THP-1 LPS/ATP IL-1B secretion, AlphaLISA, 16 h; stronger effect = lower value; in the data active means activity change below about -50%; inconclusive means mostly about -30% to -49%
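Secreted IL-1B measured by AlphaLISA bead assay after 16 h compound exposure of THP-1 cells; compounds (final up to 57.5 uM) added 1 h before LPS (250 ng/mL) and ATP (1.25 mM) stimulation; lower signal means less secretion.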
DT40 TDP1 no CPT: qHTS for Inhibitors of human tyrosyl-DNA phosphodiesterase 1 (TDP1): qHTS in cells in absence of CPT. DT40 Tdp1-/- hTDP1 cells, no CPT, ATP luminescence, 48 h. Potency, µM (highest dose often 46.2 µM), inactives show at the top dose activity change, negative = growth inhibition, usual class: inhibitors. hit rate 15% among 420,000. AID 686978, 2013; further: potency means the concentration at half of the fitted maximal effect; nearly all actives have a fitted effect of over 55% in size
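A cellular qHTS used chicken DT40 cells lacking endogenous Tdp1 but carrying stably transfected human TDP1. Compounds were applied without camptothecin, and cell growth kinetics were judged by ATP-dependent luminescence after ≥48 hr.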
An asterisk follows results filed as active; ? = inconclusive; · = no result shown; [ ] = remark or other dose. Shown are actives, neighbours in structure and some others; about 19% of the full set was active somewhere. Unless noted, the call rests on the fitted dose curve; in most records, active means well fitted curve in the direction sought with a large enough effect; inconclusive means small, poorly fitted or top-dose-only effect, or another doubt; inactive means no such curve, though single readings can be large; an effect the other way counts as inactive or inconclusive. Unless noted, on the % scale 0 is the no-effect control and ±100 the full control effect.

SMILES	HT1080 IDH1KD tx	HT1080NT lethal	DT40 TDP1 CPT	IL1B secr inh	DT40 TDP1 no CPT
CCOC(=O)COc1c(Br)cc(/C=C2\SC(=O)N(CC(=O)N3CCCC3)C2=O)cc1OC	9%	9%	-23%	-51*	-23%
C=CCN1C(=O)c2ccc(C(=O)N3CCN(S(=O)(=O)c4ccc(C(C)C)cc4)CC3)cc2C1=O	10%	19%	10%	20	-17%
COc1ccccc1N1CCN(C(=O)c2cc(S(=O)(=O)N3CCC(C)CC3)cn2C)CC1	·	·	21µM*	·	?
Cc1ccc(NC(=O)/C=C/c2ccco2)cc1F	·	·	7.3µM*	·	9.2µM*
COC(=O)c1ccc(/C=C/C(=O)O)cc1	-5%	7%	-1%	-10	-8%
O=C(Nc1ccccc1OC(=O)c1ccccc1)c1ccccc1	15µM*	?	?	59	29µM*
CCOc1ccc2[nH]c(=O)c(CN(CCCN3CCOCC3)Cc3nnnn3Cc3ccc(OC)cc3)cc2c1	?	-25%	?	-16	21µM*
CN(C)CCOc1nc(-c2ccccc2)nc2c1oc1ccccc12	-2%	?	?	-99*	23µM*
CCOc1ccc(NC(=O)Cn2ncc3c2-c2cc(C)ccc2OC3)cc1	·	·	-9%	·	-15%
COc1ccccc1N(CC(=O)NC1CCCC1)C(=O)c1oc(C(C)(C)C)cc1C	-19%	-26%	23µM*	-91*	15µM*
CCCn1c(SCC(=O)NCCc2ccccc2)nnc1-c1ccco1	-2%	1%	-25%	0	-9%
CO[C@H]1CN(C)C(=O)c2cc(NS(=O)(=O)c3ccccc3)ccc2OC[C@@H](C)N(Cc2ccccn2)C[C@@H]1C	15%	15%	6%	-12	4%
COc1ccc(C(=O)NCC2Cc3cccc(-c4cncnc4)c3O2)c(OC)c1OC (configuration not stated)	·	·	-10%[9.04 µM]	·	?
COc1ccc(S(=O)(=O)N2CCN(CC(=O)c3ccc(O)c(O)c3)CC2)cc1	-17%	0%	?	21	?
CCc1nc(N2CCN(S(C)(=O)=O)CC2)c2c3c(sc2n1)CCCC3	-11%	-14%	?	-5	?
CNC(=O)C1CC(=O)N(CCc2ccc(OC)c(OC)c2)C(=Nc2ccc(F)cc2)S1 (configuration not stated)	1%	2%	7%	-77*	?
N#CCC(=N)N1CCN(c2ccccc2Cl)CC1	11%	8%	11%	-19	-2%
COP1(=O)C=C[C@H](N(Cc2ccccc2)S(=O)(=O)c2ccccc2[N+](=O)[O-])[C@@H](C)O1 (some centres not stated)	3%	6%	-2%	9	-19%
CCN(c1cccc(C)c1)S(=O)(=O)c1ccc(N2CCCCS2(=O)=O)cc1	·	·	13µM*	·	23µM*
CCCNC(=O)c1ccc(N2CCC3(CC2)CC(c2ccccc2)=NO3)c(NC(=O)Cc2ccc(F)cc2)c1	-9%	2%	?	3	18µM*
CCOc1ncnc2c1[nH]c1ccccc12	-17%	-21%	?	?	?
CSCCC(NC(=O)c1ccccc1)C(=O)N/N=C(\C)Cc1ccccc1 (configuration not stated)	1%	-4%	-16%	-12	-4%
COc1ccc(CCNc2ncnc3c2cnn3-c2cccc(Cl)c2)cc1	·	·	?	·	26µM*
CC1=C(C(=O)N2CCOCC2)CC(CC(=O)NCCN2CCOCC2)C(=O)N1Cc1ccc(F)cc1 (configuration not stated)	14%	16%	-10%	23	?
CCOc1ccc(N(C(=O)CNC(=O)c2cccs2)C(C(=O)NCC2CCCO2)c2ccc(OC)c(OC)c2)cc1 (configuration not stated)	7%	0%	2%	-16	-3%
SMILES	HT1080 IDH1KD tx	HT1080NT lethal	DT40 TDP1 CPT	IL1B secr inh	DT40 TDP1 no CPT
CN(C)/C=C1\Oc2ccc3ccccc3c2C1=O	0%	2%	11%	-5	-12%
Cc1cc(Br)ccc1NC(=O)c1c(C)oc2ncnc(N3CCCCC3)c12	·	·	16µM*	·	16µM*
O=C(CSc1nc(=O)n(CCN2CCOCC2)c2c1CCC2)Nc1ccc(F)cc1F	·	·	-2%	·	-7%
C[C@H]1CN([C@@H](C)CO)C(=O)CCCn2nncc2CO[C@@H]1CN(C)Cc1ccccc1	4%	2%	0%	22	-17%
COc1ccccc1NC(=O)c1cnc(Nc2ccccc2OC)c2ccccc12	?	3.7µM*	1.6µM*	33	1.2µM*
CC(=O)c1ccc(N2CCN(C(=S)Nc3ccccc3)CC2)cc1	8%	14%	?	-10	21µM*
O=C(CCC(=O)Nc1ccc(Br)cc1)N/N=C/c1cc([N+](=O)[O-])ccc1O	3%	-15%	23µM*	113	?
CN(Cc1ccccc1)C(=O)c1cccc(NC(=O)Cc2ccc(NC(=O)C3CCCN(C(=O)C4CCCC4)C3)cc2)c1 (configuration not stated)	-13%	-14%	?	36	?
CC(=O)c1ccc(NC(=S)N(C)C2CCN(C)CC2)cc1	-4%	-6%	-11%	?	-1%
O=C(NCC1CCCO1)c1ccc(Oc2ccc([N+](=O)[O-])cc2)cc1 (configuration not stated)	3%	?	?	-10	23µM*
COc1ccc(/C=C/C(=O)C2(O)CCCCC2)cc1	?	-6%	?	-92*	?
COc1ccc(C(=O)n2c(-c3ccco3)nc3ccccc32)cc1	5.8µM*	?	6.5µM*	-6	4.1µM*
CC(=O)Oc1ccc(N(C(C)=O)S(=O)(=O)c2ccc(C)cc2)c2ccccc12	?	?	5.2µM*	35	5.2µM*
COCCn1c(CN2CCN(C(c3ccccc3)c3ccccc3)CC2)nc2c1c(=O)n(C)c(=O)n2C	10%	14%	?	22	16µM*
CC(=O)c1cccc(NC(=O)CN2C(=O)CN(C)C(=O)c3ccccc32)c1	·	·	-5%	·	16%
CCOc1ccc(OCCSc2nc(C)cc(=O)[nH]2)cc1	2%	-2%	12µM*	15	21µM*
Cc1cc(=O)n(-c2ccccc2)n1C	2%	0%	-11%	-66*	-7%
Cc1oc(-c2ccccc2F)nc1CN1CCC(C(=O)NC2CCCCCCC2)CC1	10%	7%	?	-16	23µM*
COC(=O)C(Cc1ccc(OC(=O)c2ccccc2Cl)cc1)N1Cc2ccccc2C1=O (configuration not stated)	-17%	-12%	?	-13	?
COc1ccc(-c2csc(NC(C)=O)n2)cc1OC	-3%	1%	-30%	?	-22%

Screens: PubChem, National Center for Advancing Translational Sciences (NCATS)
